activity, negative = inhibition and outcome data for 23 compounds are collected here from PubChem BioAssay (NCATS).

Structures are written as SMILES. Several values for one entry are separate records, joined by “and”; a condition that tells them apart may be missing. Identical values can stand only once. Results filed as inconclusive are left out. Activity calls are given as the source filed them. The call rests on the fitted dose curve; in most records, active means well fitted inhibition curve with a large enough effect; inconclusive means small, poorly fitted or top-dose-only effect; inactive means flat fitted curve, though single readings scatter.

Tested on in one test: not listed separately
Kind of test: qHTS profiling for inhibitors of Plasmodium falciparum proliferation (AID 504749).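 Further: 0% = DMSO vehicle and full inhibition = artemisinin control; nearly all actives have a fitted effect of over 60% in size.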 The settings on record: P. falciparum in erythrocytes, SYBR Green DNA, 72 h; at 28.7 µM (top of the series); parasite line B. The method, boiled down:
(§1)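 Readout was DNA-dye fluorescence from lysed cultures, ex 485/em 535 nm. Parasitized red cells had grown 72 h with compound; data scaled between 0.29 uM artemisinin and DMSO wells and corrected using vehicle-only plates.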
With `O=C1NCC2(CCN(CCc3ccccc3)CC2)O1`, the activity, negative = inhibition is 1.55% (inactive).

In the case of `CCOC(=O)O[C@]1(C(=O)OCCl)CC[C@@H]2[C@H]3CCC4=CC(=O)C=C[C@]4(C)[C@@H]3[C@@H](O)C[C@@]21C`, the activity, negative = inhibition is 4.48% (inactive).

For `CC(=O)c1ccc(S(=O)(=O)NC(=O)NC2CCCCC2)cc1`, the activity, negative = inhibition is 7.49% (inactive).

As to `O=c1[nH]cnc2c1ncn2[C@H]1CC[C@@H](CO)O1`, the activity, negative = inhibition was 7.28% (inactive).

On to `NCCS`, for which the activity, negative = inhibition was 7.21% (inactive).

Take `O=C(O)c1cc(-c2ccccc2)nc2ccccc12`: the activity, negative = inhibition is 7.48% (inactive).

As to `COc1ccccc1N1CCN(CCCNc2cc(=O)n(C)c(=O)n2C)CC1`, the activity, negative = inhibition was -11.7% (inactive) and -0.932% (inactive).

Turning to `C[C@@H](O)[C@H]1C(=O)N2C(C(=O)O)=C(S[C@@H]3CN[C@H](C(=O)N(C)C)C3)[C@H](C)[C@H]12`, the activity, negative = inhibition is 13.7% (inactive).

For `CN(C)CCC(c1ccccc1)c1ccccn1` (centres undefined), the activity, negative = inhibition is 5.22% (inactive).

As for `NC(N)=Nc1nc(CSCC/C(N)=N/S(N)(=O)=O)cs1`, the activity, negative = inhibition was 4.88% (inactive).

Consider `O=C(O)Cc1cccc2ccccc12`, for which the activity, negative = inhibition is 6.39% (inactive).

In the case of `O=C1NC(=O)C(c2ccccc2)(c2ccccc2)N1`, the activity, negative = inhibition is -26.3% (inactive).

For `O=C1Nc2ccc(Cl)cc2C(C#CC2CC2)(C(F)(F)F)O1` (centres undefined), the activity, negative = inhibition is 0.376% (inactive).

With `CCN1CCC[C@H]1CNC(=O)c1cc(S(N)(=O)=O)ccc1OC`, the activity, negative = inhibition was 23% (inactive).

For `Cc1cccc(C)c1OCC(C)N` (centres undefined), the activity, negative = inhibition is -7.13% (inactive).

Turning to `C[N+](C)(C)CCCCCC[N+](C)(C)C`, the activity, negative = inhibition is 5.66% (inactive).

Take `CCN(CC)CCNC(=O)c1ccc(N)cc1`: the activity, negative = inhibition was 5.88% (inactive).

Regarding `O=C(NCCN1CCOCC1)c1ccc(Cl)cc1`, the activity, negative = inhibition was 3.61% (inactive).

For the compound `CC1(C)O[C@H]2C[C@@H]3[C@H]4CCC5=CC(=O)C=C[C@]5(C)[C@@]4(F)[C@@H](O)C[C@]3(C)[C@]2(C(=O)CO)O1`, the activity, negative = inhibition was -9.39% (inactive).

As to `CCN(CC)C(=O)c1ccc(O)c(OC)c1`, the activity, negative = inhibition was -14.5% (inactive).

In the case of `CCCNC(=O)NS(=O)(=O)c1ccc(Cl)cc1`, the activity, negative = inhibition is 10.3% (inactive).

In another test the test system is 3D7. Described as above. Particulars: P. falciparum in erythrocytes, SYBR Green DNA, 72 h; series mostly up to 28.7 µM. The method, boiled down:
as §1
For `O=C1NCC2(CCN(CCc3ccccc3)CC2)O1`, the call was inactive.

Turning to `CC(=O)CCCCn1c(=O)c2c(ncn2C)n(C)c1=O`, the call was inactive.

With `CCOC(=O)O[C@]1(C(=O)OCCl)CC[C@@H]2[C@H]3CCC4=CC(=O)C=C[C@]4(C)[C@@H]3[C@@H](O)C[C@@]21C`, the outcome was inactive.

Regarding `CC(=O)c1ccc(S(=O)(=O)NC(=O)NC2CCCCC2)cc1`, the outcome was inactive.

For the compound `O=c1[nH]cnc2c1ncn2[C@H]1CC[C@@H](CO)O1`, the compound was classed as inactive.

Turning to `NCCS`, the compound was classed as inactive.

As to `O=C(O)c1cc(-c2ccccc2)nc2ccccc12`, the compound was classed as inactive.

Turning to `COc1ccccc1N1CCN(CCCNc2cc(=O)n(C)c(=O)n2C)CC1`, the result was inactive.

Take `C[C@@H](O)[C@H]1C(=O)N2C(C(=O)O)=C(S[C@@H]3CN[C@H](C(=O)N(C)C)C3)[C@H](C)[C@H]12`: the compound was classed as inactive.

For `CN(C)CCC(c1ccccc1)c1ccccn1` (centres undefined), the outcome was inactive.

Take `NC(N)=Nc1nc(CSCC/C(N)=N/S(N)(=O)=O)cs1`: the compound was called inactive.

Turning to `O=C(O)Cc1cccc2ccccc12`, the compound was called inactive.

For `O=C1NC(=O)C(c2ccccc2)(c2ccccc2)N1`, the call was inactive.

`O=C1Nc2ccc(Cl)cc2C(C#CC2CC2)(C(F)(F)F)O1` (centres undefined): the compound was classed as inactive.

With `CCN(CC)CCOC(=O)c1ccc(N)cc1`, the result was inactive.

Turning to `CCN1CCC[C@H]1CNC(=O)c1cc(S(N)(=O)=O)ccc1OC`, the outcome was inactive.

As to `Cc1cccc(C)c1OCC(C)N` (centres undefined), the result was inactive.

As to `C[N+](C)(C)CCCCCC[N+](C)(C)C`, the result was inactive.

Take `CCN(CC)CCNC(=O)c1ccc(N)cc1`: the result was inactive.

Regarding `O=C(NCCN1CCOCC1)c1ccc(Cl)cc1`, the result was inactive.

For `CC1(C)O[C@H]2C[C@@H]3[C@H]4CCC5=CC(=O)C=C[C@]5(C)[C@@]4(F)[C@@H](O)C[C@]3(C)[C@]2(C(=O)CO)O1`, the call was inactive.

On to `CCN(CC)C(=O)c1ccc(O)c(OC)c1`, for which the compound was classed as inactive.

In the case of `CCCNC(=O)NS(=O)(=O)c1ccc(Cl)cc1`, the result was inactive.
